Records with an inconclusive call do not appear. A number with no mark means an inactive call. Calls of active or inactive are those of the source. Calls come from the whole dose curve; as a rule, active = well fitted inhibition curve with a large enough effect; inconclusive = small, poorly fitted or top-dose-only effect; inactive = no such curve, though single readings can be large or run the other way.
target: Cruzipain (Trypanosoma cruzi) (UniProt P25779); assay: Confirmation qHTS Assay for Inhibitors of Cruzain; details: purified cruzain, Z-FR-AMC fluorescence, 0.01% Triton; note: nearly all actives have a fitted effect of over 40% in size;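 for activity change, negative = inhibition: plate controls were uninhibited enzyme control for no effect and buffer wells lacking enzyme for full effect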
In short: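 Purified cruzain, 1.5 nM, pre-incubated 15 min at room temperature with compound in 100 mM sodium acetate pH 5.5, 5 mM DTT, 0.01% Triton X-100. Then 2 uM Z-FR-AMC added; AMC fluorescence (ex 360/em 450 nm) increase over 60 s gave reaction progress.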
Potency is the fitted concentration of half-maximal effect.

Cruzipain (Trypanosoma cruzi), sequence (P25779 123-467 limits assumed): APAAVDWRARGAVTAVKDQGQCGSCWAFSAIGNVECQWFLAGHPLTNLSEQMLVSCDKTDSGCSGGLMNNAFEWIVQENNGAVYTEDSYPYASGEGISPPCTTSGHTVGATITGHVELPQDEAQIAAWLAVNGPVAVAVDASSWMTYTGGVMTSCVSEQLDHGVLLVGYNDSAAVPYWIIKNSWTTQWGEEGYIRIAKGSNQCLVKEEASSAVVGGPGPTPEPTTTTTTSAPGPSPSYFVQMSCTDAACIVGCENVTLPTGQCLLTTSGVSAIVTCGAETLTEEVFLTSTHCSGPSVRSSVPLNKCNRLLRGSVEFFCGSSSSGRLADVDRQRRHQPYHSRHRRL

Structure (SMILES) | activity change, negative = inhibition [%] | Potency
O=C(CNC(=O)C(c1ccccc1)c1ccccc1)OCC(=O)c1cccc2ccccc12 | 17.8 | –
O=C(COc1ccc(F)cc1)NCCc1nc2ccccc2[nH]1 | – | 0.199 µM (active)
Cc1ccccc1OCC(=O)NCC(=O)OCC(=O)c1ccc(F)cc1 | -14.6 | –
C=Cn1ccnc1P(=S)(c1ccc2c(c1)c1ccccc1n2CC)c1nccn1C=C | -8.46 | –
O=C(Cc1ccccc1)NCC(=O)OCC(=O)c1cccc2ccccc12 | – | 25.1 µM (active)
CCc1ccc2[nH]c(=O)c(CN(Cc3cccs3)Cc3nnnn3Cc3ccccc3)cc2c1 | -18.5 | –
N#Cc1nc(NCC(F)F)c2ncn(-c3cccc(Cl)c3)c2n1 | – | 0.0891 µM (active)
COc1cccc(C)c1NC(=O)C(OC(=O)CNC(=O)c1ccccc1)c1ccccc1 (stereo not drawn) | – | 25.1 µM (active)
N#Cc1nc(N(c2ccccc2)c2ccccc2)nc(-n2cccc2)n1 | – | 2.51 µM (active)
CCn1cnc2c(Nc3cc(F)cc(F)c3)nc(C#N)nc21 | – | 0.01 µM (active)
N#Cc1nc(NCCCCO)nc(Nc2ccccc2)n1 | – | 0.891 µM (active)
N#Cc1nc(NCC(F)F)c2ncn(-c3cc(F)cc(F)c3)c2n1 | – | 0.0562 µM (active)
CC(C)C[C@H](N)c1nnc(S(=O)(=O)Cc2cccc(F)c2)o1 | – | 15.8 µM (active)
COc1ccccc1OCCCn1c(CCNC(=O)C2CCCCC2)nc2ccccc21 | – | 0.708 µM (active)
COc1cccc(C(=O)NC2CCN(C#N)CC2)c1 | -6.95 | –
CCOC(=O)N1CCC(=C2c3ccc(Cl)cc3CCc3cccnc32)CC1 | -13.4 | –
O=C(COC(=O)CNS(=O)(=O)c1ccc(F)c(F)c1F)Nc1ccc(OC(F)F)cc1 | -11.4 | –
Cc1ccc(C(=O)C(OC(=O)CNC(=O)COc2ccccc2C)c2ccccc2)cc1 (stereo not drawn) | – | 3.16 µM (active)
Cc1ccc(C(=O)NCCn2c(N)c(C#N)c3nc4ccccc4nc32)cc1 | -28.5 | –

Structure (SMILES) | activity change, negative = inhibition [%] | Potency
CC(C)(C)OC(=O)Cc1nnc(-c2nc3ccccc3[nH]2)s1 | -9.29 | –
CNC(=O)c1ccc2nc(-c3ccccc3)c(-c3ccccc3)nc2c1 | -11.4 | –
CC(C)(C)c1ccc(OCCn2c(CCNC(=O)C3CCCCC3)nc3ccccc32)cc1 | – | 6.31 µM (active)
CC(C)(C)CNc1nc(C#N)nc(Nc2ccccc2)n1 | – | 2 µM (active)
C=CC(=O)c1ccc2ccccc2c1 | – | 25.1 µM (active)
O=C(CNC(=O)c1ccccc1)OCC(=O)c1ccccc1 | – | 15.8 µM (active)
N#Cc1nc(N2CCCC2)nc(N2CCCC2)n1 | – | 7.08 µM (active)
CCN1CCN(CCCNC(=O)c2cc3c(s2)-c2ccccc2OC3)CC1 | – | 15.8 µM (active)
Cc1ccccc1OCC(=O)NCC(=O)OCC(=O)c1ccc(Br)cc1 | – | 35.5 µM (active)
O=C(CNC(=O)Cc1ccccc1)NCC(=O)OCC(=O)c1cccc2ccccc12 | -13 | –
CC/C=C1/N=C2C(=O)N(C)C(=O)N=C2N(C)N1 | – | 0.631 µM (active)
O=C(CCN1C(=O)/C(=C/C=C/c2ccccc2)SC1=S)Nc1nccs1 | 1.52 | –
Cc1cccc2cc(CN(Cc3ccccc3)Cc3nnnn3Cc3ccccc3)c(=O)[nH]c12 | -11.7 | –
CCc1ccc(C(=O)COC(=O)CNC(=O)COc2ccccc2)cc1 | 35.9 | –
Cc1ccc(OCCCn2c(CCNC(=O)C3CCCCC3)nc3ccccc32)cc1 | – | 0.794 µM (active)
O=C(NC1CCCC1)c1ccc2nc(-c3ccco3)c(-c3ccco3)nc2c1 | – | 8.91 µM (active)
CC1(C)Cc2c(C#N)c(N3CCN(C(=O)c4ccccc4)CC3)nc(-c3ccco3)c2CS1 | – | 15.8 µM (active)
c1ccc(CNCc2nnc(-c3cc4ccccc4[nH]3)o2)cc1 | -1.64 | –
O=C(CNC(=O)C1CCCCC1)OCC(=O)c1ccc(F)cc1 | – | 2.51 µM (active)
